From PubChem BioAssay AID720582 (The Scripps Research Institute Molecular Screening Center, 2013)
Out of some 370,000 compounds screened, about 2,300 (0.62%) were called active. Many of the other results were omitted from the sample, so actives are more common in it than they were. Unmarked numbers belong to inactive results.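 Rule for the calls: active = inhibition above a per-campaign cutoff equal to the mean of compounds falling between control-based bounds plus 3 SD (cut at about 20% in these data); inactive = the rest.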

molecular target: Disintegrin and metalloproteinase domain-containing protein 10 (Homo sapiens) (UniProt O14672); assay: blockers of ADAM10 peptide cleavage – biochemical, QFRET, HTS, primary screen (AID 720582); settings: recombinant ADAM10, EDANS/DABCYL FRET peptide cleavage, 3 h; at 7 µM; active compounds read high;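 note: 0% = DMSO wells while the 100% control is not disclosed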
Sequence (O14672 214-748 limits assumed): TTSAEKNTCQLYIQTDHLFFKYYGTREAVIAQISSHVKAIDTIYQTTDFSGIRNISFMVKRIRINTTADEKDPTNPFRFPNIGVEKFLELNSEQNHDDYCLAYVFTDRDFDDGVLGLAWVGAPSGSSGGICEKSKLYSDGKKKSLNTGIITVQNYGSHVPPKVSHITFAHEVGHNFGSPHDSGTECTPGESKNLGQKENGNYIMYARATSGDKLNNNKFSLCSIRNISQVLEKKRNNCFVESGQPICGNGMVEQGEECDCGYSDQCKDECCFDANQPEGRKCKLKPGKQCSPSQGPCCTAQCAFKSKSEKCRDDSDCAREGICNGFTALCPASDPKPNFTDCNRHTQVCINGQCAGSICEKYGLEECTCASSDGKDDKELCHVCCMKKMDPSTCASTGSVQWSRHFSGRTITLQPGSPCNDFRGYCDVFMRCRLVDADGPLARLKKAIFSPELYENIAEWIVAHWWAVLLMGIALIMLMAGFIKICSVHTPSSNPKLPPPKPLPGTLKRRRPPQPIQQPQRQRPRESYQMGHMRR

Row | Compound | inhibition
1 | O=C1C2(Cl)C3(Cl)C4(Cl)C(Cl)(Cl)C5(Cl)C3(Cl)C1(Cl)C5(Cl)C24Cl (stereo not given) | 31.6% (active)
2 | COC(=O)C1=C(c2ccc(-c3ccccc3)c(F)c2)C[C@@H]2CC[C@H]1N2C(=O)NCc1ccc(F)cc1 | 28.2% (active)
3 | COP(=O)(Sc1ccccc1)C(Cc1ccccc1)NC(=O)OCc1ccccc1 (stereo not given) | 2.57%
4 | COC(=O)C1=C(c2cccc(OCc3ccccc3)c2)C[C@@H]2CC[C@H]1N2C(=O)NCc1ccc(Br)cc1 | 19.1%
5 | CCOP(=O)(OCC)C(O)c1ccc(OC)cc1OC (stereo not given) | 1.75%
6 | COC(=O)C1=C(c2ccc(F)cc2OCc2ccccc2)C[C@@H]2CC[C@H]1N2C(=O)NCc1ccc(Cl)cc1 | 17.6%
7 | O=c1[nH]c2ccccc2n1C1CCN(C(c2ccnc3ccccc23)c2nnnn2Cc2ccccc2)CC1 (stereo not given) | -0.89%
8 | Cc1ccc(-c2nc3ccccc3c(=O)n2-c2ccc(Br)cn2)cc1 | 8.84%
9 | CN1CCC(N(C)Cc2cccnc2)CC1 | -14.6%
10 | COc1ccc(-n2nnnc2C(c2cccc3ccccc23)N2CCC(n3c(=O)[nH]c4ccccc43)CC2)cc1 (stereo not given) | 22.7% (active)
11 | O=C(Cn1c(=O)n(CC2CS2)c2ccccc21)N1CCCCC1 (stereo not given) | -0.6%
12 | O=C(NCC(c1cccnc1)N1CCN(c2ccccc2)CC1)Oc1ccccc1 (stereo not given) | 0.63%
13 | O=c1[nH]c2ccccc2n1C1CCN(C(c2ccccc2)c2nnnn2Cc2ccccc2)CC1 (stereo not given) | -9.55%
14 | CO[C@H]([C@H](C)/C=C/N(C)C=O)[C@@H](C)C(=O)CC[C@H](C)[C@H](O)[C@H](C)[C@H]1OC(=O)/C=C/C(C)=C/[C@H](O)[C@H](OC)C[C@@H]2C=CC[C@@H](C[C@H](OC)[C@@]3(CO3)[C@@H](OC)C[C@@H](OC)[C@@H]1C)O2 | 3.02%
15 | Cc1ccccc1CCC[C@@H](CC1CCCCC1)CN(C)C(=O)Oc1ccccc1 | 1.44%
